{"source": "PubChem BioAssay AID2284386", "about": "(EPA ToxCast)", "target": "Peroxisome proliferator-activated receptor gamma (Homo sapiens) (UniProt P37231)", "sequence (P37231 whole entry, looked up)": "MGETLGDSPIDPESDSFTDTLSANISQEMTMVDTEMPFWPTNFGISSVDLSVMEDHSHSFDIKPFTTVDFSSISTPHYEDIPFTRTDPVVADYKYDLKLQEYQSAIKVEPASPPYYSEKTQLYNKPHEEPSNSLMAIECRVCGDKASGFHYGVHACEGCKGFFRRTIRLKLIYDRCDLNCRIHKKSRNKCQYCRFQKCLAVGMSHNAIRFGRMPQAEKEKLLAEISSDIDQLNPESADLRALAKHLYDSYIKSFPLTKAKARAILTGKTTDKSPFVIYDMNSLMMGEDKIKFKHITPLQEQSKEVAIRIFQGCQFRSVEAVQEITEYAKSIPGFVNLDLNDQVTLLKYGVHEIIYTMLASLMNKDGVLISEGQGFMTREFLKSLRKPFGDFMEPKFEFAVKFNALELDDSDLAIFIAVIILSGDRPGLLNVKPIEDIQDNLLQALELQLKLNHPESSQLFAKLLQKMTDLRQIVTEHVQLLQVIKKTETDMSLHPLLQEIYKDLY", "test": "ERF_FR_NR_COA_hPPARG: Eurofins (ERF) Nuclear Receptor (NR) Functional Coactivator Assay for human Peroxisome Proliferator-activated Receptor gamma (PPARg) Agonism, conducted at France lab site", "procedure": "ERF_FR_NR_COA_hPPARG is a biochemical, single-readout assay that uses extracted gene-proteins in a cell-free assay. Measurements were taken 2 hours after chemical dosing in a 384-well plate. See PPARgamma Human NHR Functional Agonist Coactivator Assay, Cerep.ERF_FR_NR_COA_hPPARG is an assay component calculated from the ERF_FR_NR_COA_hPPARG assay. It is designed to measure FRET using a type of binding reporter as detected by fluorescence intensity of Rosiglitazone with fluorimetry technology.Data from the assay component ERF_FR_NR_COA_hPPARG was analyzed at the assay endpoint, ERF_FR_NR_COA_hPPARG, in the positive analysis fitting direction relative to DMSO as the negative control and baseline of activity. Using a type of binding reporter, gain-of-signal activity can be used to understand changes in binding as they relate to gene PPARG. […]\nTest compound and/or vehicle is incubated with the 2 nM receptors and coactivator peptide for 180 minutes at room temperature. Determination of the amount of complex formed is read spectrofluorimetrically (excitation: 337 nm, emission: 520/490 nm). Test compound-induced increase fluorescence by 50 percent or more (>/=50%) relative to 1 uM GW1929 response indicates possible PPARgamma receptor agonist activity. […]", "note": "Active and inactive are the calls of the source. The calls were made as follows: active = hit-call score of the fitted dose curve at least 0.9, where 1 is the maximum; inactive = score below 0.9."}
{"smiles": "O=S(=O)(O)C(F)(F)C(F)(F)C(F)(F)C(F)(F)C(F)(F)C(F)(F)C(F)(F)C(F)(F)F", "values": [{"measurement": "outcome", "value": "inactive"}]}
